According to PubChem BioAssay AID2177 (The Scripps Research Institute Molecular Screening Center, 2009):
Among all 320,000 compounds or so, about 1,200 (0.38%) were called active. This is one part of a sample in which actives are shown more often than they occur. A number with no mark means an inactive call.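 The calls were made as follows: active = inhibition above the screen-wide mean plus 3 SD, limit set per campaign (cut at about 26% in these data); inactive = the rest.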

Each compound was assayed against Acyl-protein thioesterase 2 (Homo sapiens) (UniProt O95372) (assay: LYPLA2 inhibitors, primary screen, counter-screen for PME1 inhibitor project, biochemical, fluorescence polarization, FP-Rh probe ABPP (AID 2177;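 also: 0% = LYPLA2 with DMSO and 100% = wells lacking LYPLA2 enzyme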)). Details: recombinant LYPLA2, FP-Rh probe fluorescence polarization; at 5.9 µM; active compounds read high.
Acyl-protein thioesterase 2 (Homo sapiens), sequence (O95372 whole entry, looked up): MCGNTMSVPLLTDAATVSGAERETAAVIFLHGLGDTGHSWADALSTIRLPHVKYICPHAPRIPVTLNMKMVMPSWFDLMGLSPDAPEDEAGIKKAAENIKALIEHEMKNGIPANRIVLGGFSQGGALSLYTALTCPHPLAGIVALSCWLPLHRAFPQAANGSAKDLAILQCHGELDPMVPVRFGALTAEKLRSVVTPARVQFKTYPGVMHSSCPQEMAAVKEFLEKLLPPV

| Compound | inhibition |
| --- | --- |
| O=[N+]([O-])c1ccc(F)cc1Oc1nc(-c2cccnc2)nc2ccccc12 | -3.66% |
| O=C(CCCN1C(=O)C2C3C=CC(C3)C2C1=O)N1CCN(c2ccccc2)CC1 (stereo not given) | -3.87% |
| CCC(=C/c1sc2ccc3ccccc3c2[n+]1C)/C=C1\Sc2ccc3ccccc3c2N1C | 40.1% (active) |
| Clc1ccc(C2=CSC3=Nc4cccc5cccc(c45)N23)cc1 | 0.51% |
| O=C1C2CCCN2C(=O)N1CCCCN1CCN(c2cccc(C(F)(F)F)c2)CC1 (stereo not given) | 64.2% (active) |
| CCC(NC(=O)C1CCCC1)c1ccc(C)cc1 (stereo not given) | 0.26% |
| CC(=O)N1c2ccc(S(=O)(=O)N3CCC(C(=O)N4CCN(c5ccccc5)CC4)CC3)cc2CC1C (stereo not given) | 58% (active) |
| O=C(NC(Cc1ccccc1)C(=O)O)/C(=C\c1ccccc1)NC(=O)c1ccco1 (stereo not given) | 1.3% |
| C[N+]1(CC(O)COc2ccccc2)CCN(C(=O)c2ccc([N+](=O)[O-])cc2)CC1 (stereo not given) | -1.46% |
| COCCOC(=O)C1=C(C)NC(=O)NC1c1ccc(Cl)cc1 (stereo not given) | 3.24% |
| COc1ccc(NC(=O)CN2C(=O)COc3ccc(S(=O)(=O)N4CCOCC4)cc32)cc1 | 7% |
| O=C(Nc1ccc(N2CCN(C(=O)c3ccccc3)CC2)c(Cl)c1)c1cccnc1 | 27.9% (active) |
| O=C(Nc1ccc(N2CCN(C(=O)c3ccccc3)CC2)c(Cl)c1)c1ncn[nH]1 | 14.6% |
| O=[N+]([O-])c1ccc(N2CCN(CC(O)COc3ccccc3)CC2)cc1 (stereo not given) | 29.5% (active) |
| Oc1c(C(c2cccs2)N2CCN(c3ccc(F)cc3)CC2)sc2ncnn12 (stereo not given) | -5.69% |
| CN1CCN(c2ccc(S(=O)(=O)N3CCOCC3)cc2NC(=O)CCc2ccccc2)CC1 | 6.09% |
| CCc1ccc(NC(=O)c2ccc(Cn3cc([N+](=O)[O-])cn3)cc2)cc1 | 32% (active) |
| Cc1cccc(C(=O)NC(=S)N2CCN(c3ccc([N+](=O)[O-])cc3)CC2)c1 | 0.8% |
| CCOC(=O)N1CCN(C(=O)Cc2ccc(-n3c(=S)[nH]c4ccccc4c3=O)cc2)CC1 | 3.58% |
| COC(=O)c1ccc(S(=O)(=O)N(CCO)Cc2ccccc2)n1C | 7.11% |
| COc1ccccc1NC(=O)CSc1nnc(CNC(=O)c2ccccc2F)o1 | -2.81% |
| O=C(Nc1cccc2ccccc12)N1CCN(Cc2ccc3c(c2)OCO3)CC1 | 1.22% |

| Compound | inhibition |
| --- | --- |
| Cc1nn2c(=O)cc(COC(=O)c3ccc(NC(=O)C(C)(C)C)cc3)nc2s1 | 31.4% (active) |
| CC(=O)N1c2ccc(S(=O)(=O)N3CCC(C(=O)NC4CCCC(C)C4C)CC3)cc2CC1C (stereo not given) | -4.4% |
| Cc1sc2ncnc(N3CCC(C(=O)Nc4ccc(F)cc4Cl)CC3)c2c1C | -1.19% |
| O=C1Cc2ccccc2Sc2ccc(Cl)cc21 | -9.53% |
| COc1ccc(C(=O)OCC(=O)NC(=O)CCSc2ccccc2)cc1 | 28.6% (active) |
| O=C(c1cccs1)C1C(c2ccc(Br)cc2)NC(=S)NC1(O)C(F)(F)F (stereo not given) | -1.56% |
| O=C(COC(=O)c1ccccc1)Nc1ccccc1Sc1ccccc1 | -10.2% |
| CCOc1ccc(NC(=O)CN(C)C(=O)CCSc2ccc(F)cc2)cc1OCC | 6.29% |
| CC(=O)Nc1ccc(NC(=O)CN2C(=O)COc3ccc(S(=O)(=O)N4CCCCC4)cc32)cc1 | -8.84% |
| Cn1nc(C(F)(F)F)c2cc(NC(=O)OCC(C)(C)C)sc21 | -2.17% |
| O=C(COc1ccc(S(=O)(=O)Nc2cccc(C(F)(F)F)c2)cc1)N1CCOCC1 | 2.78% |
| O=c1[nH]c2cccnc2n1-c1ccc([N+](=O)[O-])cc1 | 0.99% |
| O=C(c1ccc(F)c(S(=O)(=O)N2CCOCC2)c1)N(CCc1ccccc1)Cc1ccccc1 | 5.14% |
| CC(=O)C12CC(C)=C(C)CC1CC1C3CCC4=CC(=O)CCC4(C)C3CCC12C (stereo not given) | -4.85% |
| CC(C)C1Nc2c(C(=O)O)cccc2C(Nc2ccccc2C(=O)O)C1(C)C (stereo not given) | 1.52% |
| COc1ccc(C(CC(=O)Nc2ccc(C)cc2)NC(=O)C(F)(F)F)cc1 (stereo not given) | -1.1% |
| O=C(CN1C(=O)CSc2ncccc21)N1CCOCC1 | -0.09% |
| O=C(c1cc(-c2ccc(F)cc2)on1)N1CCN(c2ccc(F)cc2)CC1 | 8.86% |
| COc1cccc(C(=O)Nc2nnc(S(=O)(=O)N3CCOCC3)s2)c1 | -0.08% |
| COc1cc(S(=O)(=O)N(Cc2cccs2)C2CC2)ccc1-n1cnnn1 | 3.27% |
| COC(=O)c1ccccc1NC(=O)CN(Cc1ccccc1)S(C)(=O)=O | -8.82% |
| COc1ccc(C2=NOC3(CC(=O)N(c4ccc(Cl)cc4)C3=O)C2)c(OC)c1 (stereo not given) | 7.09% |

| Compound | inhibition |
| --- | --- |
| Cc1ccc(N2CCN(c3ccc(C)cc3)C2c2ccccn2)cc1 | 3.84% |
| Cc1cccc(OCC(O)CN2CCN(CCN3C(=O)c4cccc5cccc(c45)C3=O)CC2)c1C (stereo not given) | 31.6% (active) |
| COc1ccc(/C=C/C(=O)Nc2c(C)nn(C)c2C)cc1COc1ccc(Br)cc1 | -4.58% |
| O=[N+]([O-])c1ccc(Oc2ccc(F)cc2Br)c2ccncc12 | 41.4% (active) |
| O=S(=O)(/N=C(/Nc1ccccc1)c1ccccc1)c1cccs1 | 1.19% |
| COc1ccc(N2CC(C(=O)NCCN3C(=O)S/C(=C\c4cccnc4)C3=O)CC2=O)c(OC)c1 (stereo not given) | 57.6% (active) |
| CC(OC(=O)CCC(=O)c1ccccc1)C(=O)Nc1ccc(F)cc1 (stereo not given) | -5.12% |
| O=C(Nc1ccc(N2CCN(C(=O)c3cccs3)CC2)cc1)c1cccnc1Cl | 35.9% (active) |
| O=C(c1ccc(OC2CCN(Cc3ccccn3)CC2)cc1)N1CCCCCC1 | 3.95% |
| CN(CC(=O)NCCc1ccccc1)S(=O)(=O)c1cnc[nH]1 | -2.19% |
| O=S(=O)(Nc1ccc2[nH]ncc2c1)c1ccccc1Cl | -3.28% |
| N#Cc1c(/N=C/N2CCCC2)oc(-c2ccccc2)c1-c1ccccc1 | 4.8% |
| c1ccc(CSc2ncnc3c2sc2nc(N4CCOCC4)c4c(c23)CCCC4)cc1 | 1.88% |
| CC(C)OCCCNC(=O)CN1C(=O)/C(=C/c2ccccc2F)Oc2ccccc21 | -0.43% |
| COc1cccc(OC)c1C(=O)NC(=S)Nc1ccc(N2CCOCC2)c(Cl)c1 | -0.51% |
| COc1ccc(OC)c(NC(=O)c2cccc(S(=O)(=O)N3CCN(C(C)=O)CC3)c2)c1 | -0.81% |
| COc1cccc(N(C(=O)c2ccn[nH]2)C2(C(=O)Nc3c(C)cccc3C)CCCCC2)c1 | -1.38% |
| Cc1ccc(C(c2sc3nc(C)nn3c2O)N2CCN(c3ccccc3)CC2)cc1 (stereo not given) | 1.64% |
| O=C(c1ccc2c(c1)OCO2)N1CCOCC1 | 2.23% |
| O=C(Nc1ccccc1Cl)/C(Cl)=C(\Cl)S(=O)c1ccccc1 (stereo not given) | -37.3% |
| CCCCCC1CCC(c2nnc(SCC(C)=O)o2)CC1 (stereo not given) | 34.9% (active) |
| O=C(c1ccco1)N1CCN(C(=S)Nc2cc(F)cc(F)c2)CC1 | 33.1% (active) |

| Compound | inhibition |
| --- | --- |
| CCC(Cc1ccccc1)NS(=O)(=O)c1ccc2c(c1)NC(=O)CS2 (stereo not given) | 1.66% |
| O=C1C=C(c2cccc(Cl)c2)C[C@@H](c2ccc(F)cc2)C1 | 0.27% |
| Cc1ccc(C(=O)Cn2cc([N+](=O)[O-])nc2C)cc1 | 14.3% |
| COc1ccccc1C(=O)NC(CCSC)C(=O)NNC(=O)c1ccccc1C (stereo not given) | -3.19% |
| CCCCCc1c(C)nc(N2CCN(Cc3ccc4c(c3)OCO4)CC2)[nH]c1=O | -5.68% |
| OC(COc1ccc2c(c1)CCC2)CN1CCN(c2cccc(Cl)c2)CC1 (stereo not given) | 20.1% |
| COc1cccc(NC(=O)c2ccc(Cn3cc([N+](=O)[O-])cn3)o2)c1 | 4.62% |
| CC(C(=O)Nc1ccc(O)c(C(=O)O)c1)N1C(=O)/C(=C/c2cccs2)SC1=S (stereo not given) | 2.96% |
| CCOc1ccc(C(=O)NC(=S)Nc2ccc(N3CCOCC3)c(Cl)c2)cc1[N+](=O)[O-] | 26.8% (active) |
| O=C(CN1CCN(C(=O)c2ccco2)CC1)Nc1ccc2c(c1)OCO2 | -2.14% |
| Cc1nn(-c2ccccc2)c2c1c(C)c(CCC(=O)NCC1CCCO1)c(=O)n2C (stereo not given) | 0.8% |
| COc1ccc(/C=N/NC(=O)c2ccc(Cl)cc2)cc1COC(C)=O | -4.59% |
| CC(NCc1cccs1)C(=O)Nc1cc(Cl)cc(Cl)c1 (stereo not given) | -2.93% |
| CCN(CC)c1ccc(C(=O)NNC(=O)CCc2nc3ccccc3c(=O)[nH]2)cc1 | 26.9% (active) |
| Cc1ccccc1C(=O)N1CCN(c2ccc(NC(=O)c3cccs3)cc2)CC1 | 2.59% |
| O=C(c1cc(-c2ccc(Cl)cc2)on1)N1CCN(c2ccccc2)CC1 | 31.3% (active) |
| Cc1ccccc1N1CCN(CCCOc2ccc3c(C)cc(=O)oc3c2)CC1 | 15.9% |
| COc1ccc(NC(=O)c2ccccc2[N+](=O)[O-])cc1OC | -0.83% |
| O=C1C2C3C=CC(C3)C2C(=O)N1c1ccc(-c2nc3ccccc3c(=O)o2)cc1 (stereo not given) | 1.58% |
